proKLK7 act = proKLK7 zymogen activators, primary screen, biochemical, fluorescence intensity; 370,000 compounds, 0.9% hits; activation, % at 7 µM; purified proKLK7, EDANS-DABCYL substrate fluorescence; 100% is mature enzyme control, 0% vehicle; AID 652039, 2013; Kallikrein-7 (Homo sapiens), P49862;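 active = activation above the mean of all tested compounds plus 3 SD, computed per campaign excluding outliers beyond control limits, cut at about 13% in these data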
Target sequence (P49862 whole entry, looked up): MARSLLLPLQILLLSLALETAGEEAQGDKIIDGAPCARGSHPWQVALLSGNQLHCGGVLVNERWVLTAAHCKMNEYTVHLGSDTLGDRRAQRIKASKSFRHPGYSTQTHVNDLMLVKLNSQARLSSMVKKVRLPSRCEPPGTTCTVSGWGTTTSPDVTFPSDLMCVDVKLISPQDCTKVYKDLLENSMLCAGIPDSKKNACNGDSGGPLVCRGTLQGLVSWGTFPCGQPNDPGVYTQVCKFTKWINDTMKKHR
FAS-TE inh = FAS thioesterase domain inhibitors, primary screen, biochemical, fluorescence intensity, uHTS; Fatty acid synthase (Homo sapiens), P49327; recombinant FAS-TE, OMFH fluorogenic substrate, fluorescence endpoint; inhibition, % at 15 µM; 360,000 compounds, 0.67% hits; AID 602261, 2012;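 active = compounds whose normalised, plate-corrected inhibition of enzyme fluorescence in the single-dose primary screen is 50% or more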;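 also: 0% = DMSO with enzyme and 100% = substrate without enzyme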
PfG6PD inh = PfG6PD enzyme inhibitors, primary screen, biochemical, fluorescence intensity, uHTS; glucose-6-phosphate dehydrogenase-6-phosphogluconolactonase (Plasmodium falciparum 3D7); PfGluPho enzyme, NADPH resazurin-diaphorase fluorescence; AID 504690, 2011; 350,000 compounds, 0.78% hits; inhibition, % at 20 µM;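 active = inhibition reaching at least a set limit at 20 µM in the primary screen, cut at about 59% in these data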;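 also: 0% = DMSO wells with substrate and 100% = DMSO wells lacking glucose-6-phosphate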
Neddylation inh = inhibitors of cullin neddylation, primary screen, biochemical, TR-FRET, uHTS, NAE and Ubc12; NEDD8-conjugating enzyme Ubc12 (Homo sapiens) + NEDD8-activating enzyme E1 regulatory …; calls only at 25 µM; 360,000 compounds, 0.58% hits; AID 651699, 2012; in the data active = inhibition above about 36%
FAS-TE conf = FAS thioesterase domain inhibitors, confirmation, biochemical, fluorescence intensity, single concentration; AID 624325, 2012; inhibition, % at 15 µM; recombinant FAS-TE, OMFH fluorogenic substrate; shares compounds with FAS-TE inh; 2,300 compounds, 45% hits;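 active = compounds inhibiting the enzyme by at least 50% at 15 µM in any one of the replicates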;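 also: 0% = enzyme with DMSO only and 100% = wells lacking enzyme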
Neddyl inh conf = blockade of NEDD8 conjugation to cullin – biochemical, TR-FRET, single concentration, confirmation; calls only at 25 µM; shares compounds with Neddylation inh; 1,800 compounds, 13% hits; AID 652217, 2013; TR-FRET cullin neddylation biochemical assay; in the data active = inhibition above about 40%;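 also: neddylation substrate is the cullin 1 ring ligase complex with SKP2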
KLK7 act conf = proKLK7 zymogen activators, confirmation, biochemical, fluorescence intensity, triplicate; activation, % at 7 µM; 3,200 compounds, 68% hits; AID 686949, 2013; purified proKLK7, EDANS-DABCYL substrate fluorescence; scaled: vehicle 0, mature enzyme 100; shares compounds with proKLK7 act;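 active = activation, as change over the incubation, above the mean of all tested compounds plus 3 SD, cut at about 13% in these data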
EDANS interfere = EDANS-DABCYL substrate optical interference, artefact control for kallikrein-7 zymogen activator project, biochemical, fluorescence intensity, high throughput; activation, % at 7 µM; 3,200 compounds, 80% hits; shares compounds with proKLK7 act; no enzyme, 4 h; solvent 0%, active enzyme control 100%;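 active = activation above the all-compound mean plus 3 SD, ignoring values outside control-based bounds, cut at about 4.8% in these data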;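 also: value is the 4 h activation minus the activation read at time zero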
K7 EDANS ctr = optically interferes with EDANS-DABCYL fluorescence, kallikrein-7 activator counter-screen. shares compounds with proKLK7 act. EDANS-DABCYL peptide fluorescence interference, no enzyme. EC50, µM. 250 compounds, 20% hits. AID 720493;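 active = compounds that raise the fluorescence signal in this interference counterscreen, with EC50 at or below 10 µM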;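 also: intact quenched peptide substrate alone read at 355 nm excitation and 520 nm emission; signal is fluorescence gain from T0 to T4 after four hours at room temperature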
Numbers without * were called inactive; i = inactive; · = not tested or not shown; + = active, no number. Most compounds without a hit are left out; they make up all but 2.7% or so of the library.

SMILES | proKLK7 act | FAS-TE inh | PfG6PD inh | Neddylation inh | Neddyl inh conf | others
Cc1c2ccncc2c(C)c2c1[nH]c1ccccc12 | · | -40 | 26 | · | ·
CCOc1ccc2[nH]c(=O)c(CN(CCO)C3(c4nnnn4C4CCCCC4)CCCCC3)cc2c1 | 0 | -1 | 0 | + | i
Cc1ccc(-c2cc(-c3ccc(C)cc3)[n+](-c3ccc(C(=O)[O-])cc3)c(-c3ccc(C)cc3)c2)cc1 | 3 | -16 | -4 | + | +
CCOC(=O)[C@]12Cc3cc(OC)c(OC)cc3[C@H]1N(Cc1ccccc1)C(=O)c1ccccc12 | 0 | 12 | 4 | i | ·
CC(CCN1CC1)=NNC(=O)Nc1cccc2ccccc12 | -7 | -1 | 10 | + | i
CN(C)c1ccc(C=C2C(=O)NC(=O)NC2=O)cc1[N+](=O)[O-] | 0 | -3 | 19 | i | ·
COCCn1cc(C(=O)N2CCC3(CC2)OCCO3)c2c3ccccc3n(C)c2c1=O | 2 | -4 | -9 | + | i
N#CC1(c2ccccc2)CCN(C2CC(=O)N(c3ccc4c(c3)OCO4)C2=O)CC1 (configuration not stated) | 0 | -10 | -16 | i | ·
O=C1NC(c2cccnc2)Nc2sc3c(c21)CCCC3 (configuration not stated) | 2 | -1 | 40 | + | i
CCOc1ccc(N=Cc2c(O)n(CCc3ccc(OC)c(OC)c3)c(=O)[nH]c2=O)cc1 | -1 | -23 | -6 | + | i
CC(C)n1c(=O)c(C=Nc2cccc([N+](=O)[O-])c2)c(O)n(CCc2ccccc2)c1=O | 1 | 57* | 1 | i | · | FAS-TE conf=18
Cc1ccccc1-c1ccc2c(c1)C1c3c(-c4ccccc4)nnn3-c3ccccc3C(=O)N1CC2 (configuration not stated) | 0 | 79* | · | i | · | FAS-TE conf=13
CC/C(=N\NC(=O)c1ccccc1)c1c(O)n(Cc2ccccc2)c(=O)[nH]c1=O | 0 | 13 | -19 | + | i
C=CCOC(=O)c1ccccc1N | -7 | 5 | 3 | + | i
CCN(CC)C(=O)c1ccc(NC(=O)c2c(C)noc2C)cc1 | 1 | -5 | -3 | i | ·
O=C1NC(=S)NC(=O)C1=Cc1c(Cl)cccc1Cl | 0 | -5 | 29 | i | ·
Cc1c(-c2cccc(Cl)c2)nc2ccccc2c1C(=O)N1CCC2(CC1)OCCO2 | 0 | 2 | -14 | i | ·
COc1ccc(C(c2nnnn2-c2c(C)cccc2C)N2CCC3(CC2)C(=O)NCN3c2ccccc2)cc1 (configuration not stated) | 0 | 50* | · | i | · | FAS-TE conf=27
Nc1ccccc1C(=O)OCCOc1ccccc1 | -2 | 10 | 9 | · | ·
COc1ccc2c(c1)c(C(=O)C(C)N1CCCCC1)c(C)n2C (configuration not stated) | -1 | -6 | -13 | i | ·
Cc1ccnc(-n2c(C)nc3ccccc3c2=O)c1 | -1 | -10 | 1 | i | ·
NC(Cc1ccc(O)cc1)C(=O)NN=Cc1ccc(N(CCCl)CCCl)cc1 (configuration not stated) | 1 | -9 | 18 | + | i
Cc1ccc(CN2C(=O)NC(=O)C3(Cc4c(nc5ccccn5c4=O)N4CCCCCC43)C2=O)cc1 (configuration not stated) | 0 | 16 | 8 | + | i
O=C(N/N=C/c1c(O)n(CCc2ccccc2)c(=O)[nH]c1=O)c1ccccc1 | 0 | 20 | -15 | + | i
c1ccc2[nH]c(CCN3CCCCC3)nc2c1 | 0 | -10 | 2 | i | ·
SMILES | proKLK7 act | FAS-TE inh | PfG6PD inh | Neddylation inh | Neddyl inh conf | others
CCC(C)n1c(O)c(/C=N/NC(=O)c2ccncc2)c(=O)[nH]c1=S (configuration not stated) | -1 | 12 | -4 | + | i
Clc1ccc(OCC#CCN2CCCC2)cc1 | 0 | -5 | -2 | i | ·
CCC(C)c1cnc(CC(C)C)c(=O)n1O (configuration not stated) | 0 | 2 | · | i | ·
COc1ccc(CCn2c(O)c(C=Nc3ccc(NC(C)=O)cc3)c(=O)[nH]c2=O)cc1OC | 0 | -8 | 10 | · | ·
COc1ccc2c(CN3CC=C(c4ccccc4)CC3)cc(=O)oc2c1 | -7 | -3 | -7 | + | i
COCCN1Cc2cc(=O)n3c([nH]c4ccccc43)c2C1=N | 22* | 2 | -6 | · | · | KLK7 act conf=19*;EDANS interfere=-8;K7 EDANS ctr=>70
O=C(c1cc(-c2ccccc2)nc2ccccc12)N1CCC2(CC1)OCCO2 | -1 | -3 | -1 | i | ·
CC12CN3CC(C)(CN(C1)C3c1cccnc1)C2=O (configuration not stated) | 1 | -7 | -3 | i | ·
CCCCC(=O)N/N=C/c1c(O)n(-c2cccc3ccccc23)c(=O)[nH]c1=O | 0 | -4 | -38 | + | i
C/C=C1/C[N+]2(C)CCC34C(=C(C=O)[C@H]1C[C@@H]32)Nc1ccccc14 (some centres not stated) | 2 | -4 | -3 | i | ·
COc1ccc(CC2c3cc(OC)c(OC)cc3CCN2C)cc1OC (configuration not stated) | 12 | -5 | 38 | i | ·
CC1(C)Cc2c(sc3c2C(=O)NC(c2cccnc2)N3)CO1 (configuration not stated) | 0 | -5 | 29 | + | i
CCOC(=O)c1ccc(-[n+]2c(-c3ccccc3)cc(-c3ccccc3)cc2-c2ccccc2)cc1 | · | · | -26 | · | ·
O=C(c1ccc2c3c(cccc13)CC2)C1CCCN(Cc2ncc[nH]2)C1 (configuration not stated) | 4 | -6 | 8 | + | i

Screening results from PubChem.
